DAX1 inh-1: DAX1 (NR0B1) inhibitors, primary screen, cell-based, HEK293, Gal4-DAX1, luciferase luminescence. Nuclear receptor subfamily 0 group B member 1 (Homo sapiens), P51843. HEK293 Gal4-DAX1 luciferase reporter. inhibition, % at 6.75 µM. actives 0.99% (n = 340,000);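 active = inhibition above the mean over all tested compounds plus 3 SD, cut at about 4.2% in these data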;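 also: 0% = DAX1-transfected cells with DMSO and 100% = empty-vector control cells with DMSO; inhibition shows as a rise in luminescence from relieved DAX1 repression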
Target sequence (P51843 207-470 limits assumed): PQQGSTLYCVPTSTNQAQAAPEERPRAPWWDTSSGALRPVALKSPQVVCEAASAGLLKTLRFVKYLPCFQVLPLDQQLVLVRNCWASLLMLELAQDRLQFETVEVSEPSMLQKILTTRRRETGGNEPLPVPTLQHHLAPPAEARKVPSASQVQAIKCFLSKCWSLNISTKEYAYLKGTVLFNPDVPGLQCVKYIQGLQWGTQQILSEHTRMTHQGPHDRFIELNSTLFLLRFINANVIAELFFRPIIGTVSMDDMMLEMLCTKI
hcDAF12 agonist: H. contortus DAF-12 nuclear receptor activators, primary screen, cell-based, luminescence, HEK293, lit1-tk-luc reporter; actives 1.4% (n = 370,000); activation, % at 6.8 µM; HEK293 hcDAF-12 lit1-tk-luc reporter; 0% DMSO, 100% Δ7-dafachronic acid; AID 652067, 2013;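 active = activation above the mean of all tested compounds plus 3 SD, cut at about 5.5% in these data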;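 also: 100% = response to 3 µM Δ7-dafachronic acid high control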
ssDAF-12 act: S. stercoralis DAF-12 nuclear receptor activators, primary screen, cell-based, luminescence, HEK293, GRIP1 co-expression, lit1-tk-luc. Nuclear hormone receptor DAF-12 (Strongyloides stercoralis). HEK293 ssDAF-12/GRIP1 lit1-tk-luc reporter; % of 3 µM dafachronic acid response. activation, % at 6.8 µM. actives 1% (n = 370,000). AID 652126, 2013;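 active = activation above the mean over all tested compounds plus 3 SD, cut at about 0.9% in these data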;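 also: 0% = DMSO-only wells and 100% = 3 µM delta7-dafachronic acid wells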
hgDAF12 agonist: H. glycines DAF-12 receptor agonists, primary screen, cell-based, luminescence, HEK293, GAL4 fusion, UAS-luciferase; Nuclear hormone receptor DAF-12 (Heterodera glycines), GAL4 fusion; HEK293 GAL4-hgDAF12 UAS-luciferase reporter, agonist luminescence; normalized to butyrate control; activation, % at 6.8 µM; actives 1.8% (n = 370,000);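 active = activation above a cutoff set at the mean of all screened compounds plus 3 SD, cut at about 10% in these data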;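 also: 0% = DMSO wells and 100% = sodium butyrate wells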
DAX1 inh-2: DAX1 (NR0B1) inhibitors on StAR promoter, primary screen, cell-based, luminescence, SF-1 (NR5A1), full-length DAX-1. inhibition, % at 6.8 µM. HEK293T StAR-luciferase reporter, SF-1/DAX-1 repression relief. actives 1.1% (n = 370,000). AID 652010, 2013;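 active = inhibition above the mean over all tested compounds plus 3 SD, cut at about 3.6% in these data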;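 also: 0% = DAX-1 cells with DMSO and 100% = cells lacking DAX-1 with DMSO; higher inhibition means more luminescence from relief of DAX-1 repression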
Active calls of the source: *; nt = no result shown. Rows were chosen to be rich in hits. Some 4.1% of all compounds tested hit in one or more screens of this group.

SMILES	DAX1 inh-1	hcDAF12 agonist	ssDAF-12 act	hgDAF12 agonist	DAX1 inh-2
Cc1ccc2c(c1)CCCN2CC(=O)N(C)c1c(N)n(Cc2ccccc2)c(=O)[nH]c1=O	1	2	1.3*	0	-1
O=C1/C(=C\c2ccccc2)CCc2c1[nH]c1ccccc21	-1	6	0	13*	-1
O=C(N/N=C1\CCc2ccccc21)c1ccc(O)cc1	2	5	0	4	2
CCN(CC)CCNC(=O)c1cc2c(=O)n(C)c3ccccc3c2s1	1	6.3*	0	6	2
Clc1ccc(C2Nc3ccccc3-n3cccc32)cc1 (stereo unspecified)	1	5	1.1*	3	-1
CCOC(=O)c1[nH]c2ccccc2c1NC(=S)Nc1cccc(C)c1C	2	6.2*	0	0	1
COc1cccc(-c2nnc(N)o2)c1	0	1	-1	1	1
CCC1CCCCN1CC(=O)c1c(C)[nH]c2cc(C)ccc12 (stereo unspecified)	4	5.8*	-1	0	0
O=C(O)/C=C\C(=O)Nc1ccccc1C#Cc1ccccc1	2	1	-1	10*	1
CC(=O)Nc1nc(-c2ccc3ccccc3c2)cs1	3	5	0	13*	2
COc1cccc(/C=C2/Sc3ccc(C(=O)NCCCN4CCCC4)cc3NC2=O)c1	1	-2	-1	0	3.7*
Cc1cccc(-c2ccc3[nH]c4c(c3c2)CCN2C[C@H]3[C@H](C)ON(C)[C@H]3C[C@@H]42)c1	-1	0	-1	1	-1
C/C(=N/Nc1ccccc1[N+](=O)[O-])c1ccc([N+](=O)[O-])cc1	1	6.4*	0	1	0
Clc1ccc2nc3ccccc3cc2c1	0	3	0	4	0
c1ccc(Nc2nnc(-c3cccc4ccccc34)o2)cc1	nt	6.3*	1.2*	8	2
O=C(Nc1ccc(F)c(F)c1)c1ccc2c(c1)OCO2	1	2	-1	6	3
CCCNC(=O)C(Cc1ccc(Cl)cc1)NC(=O)c1ccc(-c2ccccc2)cc1 (stereo unspecified)	1	-1	-1	1	0
O=C(CN1CCc2onc(-c3ccc(-n4cc(C5=CCCCC5)nn4)cc3)c2C1=O)N1CCOCC1	nt	-2	-1	-1	-2
O=C(C1CCCN1S(=O)(=O)c1cccc2ccccc12)N1CCN(c2ccccc2)CC1 (stereo unspecified)	nt	-3	2.5*	-4	0
CCOC(=O)C1(CC2CC2)CCN(C(=O)c2ocnc2C)CC1	4.3*	1	0	3	0
CC1=CC(=O)C(C(C)C)=C/C1=N\OS(=O)(=O)c1ccccc1	nt	-4	-2	-13	nt
Cc1cc2nc(-c3ccc(SCc4ccc(C(=O)O)cc4)nc3)[nH]c2cc1C	2	0	-1	12*	2
Cc1nonc1CC(=O)N1CCCC(C(=O)c2cccc(C(F)(F)F)c2)C1 (stereo unspecified)	1	-2	-1	-2	-1
CC(C)NC(=S)NC(=O)c1ccc(Cl)cc1Cl	-1	5.7*	0	4	1
CC/C(=N/NC(=O)c1ccccc1)c1ccc(OCCN2CCOCC2)cc1	1	2	1.6*	10	2
SMILES	DAX1 inh-1	hcDAF12 agonist	ssDAF-12 act	hgDAF12 agonist	DAX1 inh-2
C/C(=N\NC(=O)c1ccccc1)c1ccc2c(c1)OCO2	5.2*	3	-1	4	3
Clc1ccc(OCc2noc(-c3ccsc3)n2)c(Cl)c1	8.3*	2	0	11*	2
O=C(c1ccc(COCC(F)(F)F)o1)N1CCCC1	0	0	-1	-1	0
CC(NC(=O)C1CCN(S(=O)(=O)c2ccc(Br)s2)CC1)c1ccccc1 (stereo unspecified)	-2	-2	-1	2	0
O=c1c2ccccc2cnn1Cc1n[nH]c(=S)n1-c1ccc(F)cc1	0	-1	-2	-1	-1
Cc1cccc(NC(=O)CN2CCN(C(=O)c3ccc(-c4nc5ccccc5s4)o3)CC2)c1C	1	0	-1	3	4.0*
CC1=C(C(=O)N2CCCCCC2)CC(CC(=O)NCCN2CCOCC2)C(=O)N1CCC1=CCCCC1 (stereo unspecified)	nt	0	-1	-3	0
COC(=O)[C@]12C[C@H](CC(=O)N3CCSCC3)C(=O)N(Cc3ccc4c(c3)OCO4)C1=C[C@H](C(C)(C)C)O[C@@H]2C	nt	0	-1	-3	0
CCN1CCN(c2ccc(NC(=O)c3ccc(Br)o3)cc2)CC1	1	3	1.1*	11*	3.7*
CN(CCCOC(=O)c1cc2ccccc2o1)C1CN(Cc2cn(Cc3ccccc3Cl)nn2)S(=O)(=O)C1 (stereo unspecified)	nt	0	-1	4	3
Cc1ccc(-c2cnn(-c3cccc([N+](=O)[O-])c3)c2N)cc1	2	-1	-1	11*	0
C/C(=N\NC(=O)c1c(Br)c(C)nn1C)c1cccc(NC(=O)c2ccccc2F)c1	-1	-1	-2	-1	0
Cc1cc(NC(=O)Nc2ccc(Cl)cc2)no1	4.8*	2	-1	2	1
COC(=O)CSc1nc2cc3c(cc2cc1C#N)OCO3	4.7*	3	0	12*	3.7*
COC(=O)[C@]12C[C@H](CC(=O)N3CCCCC3)C(=O)N(Cc3cccc4ccccc34)C1=C[C@H](C(C)(C)C)O[C@@H]2C	nt	1	0	-2	-2
NC(=O)C(=O)N/N=C1\CCc2ccccc21	1	6.0*	0	4	1
COc1cccc(CN2CC(C(=O)N3CCCC3)CCC2=O)c1 (stereo unspecified)	2	2	-1	0	0
c1ccc(-c2ccccn2)nc1	-1	-1	-1	4	2
COc1ccc(-c2ccc(SC)nn2)cc1	-3	5	-1	5	4.4*
CCc1nc(SCC(=O)Nc2cc(C)on2)n[nH]1	0	0	0	1	0
Nc1[nH]c(C(=O)c2ccccc2)c(-c2ccccc2C(F)(F)F)c1C(=O)c1c[nH]c2ccccc12	nt	3	1	1	-1
CCOC(=O)Cc1cc(-c2ccc(F)cc2)nc2ccc3ccccc3c12	0	3	0	2	0
CCSc1nsc(NC(=O)Nc2ccccc2Cl)n1	1	0	0	11*	0

Bioassay records from PubChem.
